The record followed here is PubChem BioAssay (NCATS).

Experiment [1] in a line: High Content Imaging Cell-Based qHTS for Inhibitors of the mTORC1 Signaling Pathway in MEF (Tsc2-/-, p53-/-) Cells (AID 2666).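 Further: percent of cells scored positive for phospho-rpS6 Ser235/236 immunostaining by imaging.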 Summed up:
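Cells were plated, dosed with compound after 24 hrs, and incubated another 24 hrs at 37 degree Celsius. Fixed cells were immunostained for phospho-rpS6 Ser235/236 and counterstained, and the normalized signal was scored as % active cells against rapamycin and DMSO controls.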

The nature of experiment [2]: High Content Imaging Cell-Based qHTS for Inhibitors of the mTORC1 Signaling Pathway in MEF Cells (AID 2667).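 Further: Tsc2-/- p53-/- MEFs stably re-expressing wild-type Tsc2 exposed 24 h; series mostly up to about 38 µM.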 Put shortly: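 Immunofluorescence for rpS6 phosphorylation in MEFs of Tsc2-/-, p53-/- background rescued with WT Tsc2. Compound exposure lasted 24 hrs. Inhibition was scored against rapamycin-treated control wells.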
A general note: Quantitative high-throughput screening tests each substance at several concentrations.

Experiment [3] in a line: Cytometry Cell-Based qHTS for Inhibitors of the mTORC1 Signaling Pathway in MEF cells (AID 2668).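 Further: Tsc2-/- p53-/- mouse embryonic fibroblasts stably re-expressing wild-type Tsc2; percent cells positive for phospho-rpS6 Ser235/236 relative to propidium iodide stain; series mostly up to about 38 µM.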 Summed up: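 Read-out: phospho-rpS6 Ser235/236 immunofluorescence normalized to propidium iodide intensity, scored as % active cells against a rapamycin (7.5 nM) threshold. Cells: Tsc2-/-, p53-/- MEFs stably expressing WT Tsc2, compound-treated 24 hrs at 37 degree Celsius.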

Experiment [4] can be described thus: Validation screen for small molecules that induce DNA re-replication in MCF 10A normal breast cells (AID 463097). Further: nearly all actives have a fitted effect of over 60% in size. Further: potency means the concentration at half of the fitted maximal effect. Put shortly:
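250 MCF 10A cells/well; compound pin-transferred; 48 hr, 37 C, 5% CO2; Hoechst 40 min; imaged 405/500-530 nm. Hits = more high-intensity nuclei.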

In experiment [5] the target is Ubiquitin carboxyl-terminal hydrolase 2 (Homo sapiens) (UniProt O75604). Kind of experiment: qHTS Validation Assay for Inhibitors of Ubiquitin-specific Protease USP2a Using CHOP2 as the Reporter (AID 463106). Put shortly: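 10nM USP2 core + cpd, 30min RT; add 25nM Ub-CHOP2/25nM substrate; 60min RT; FI 485/531nm. Buffer Tris pH 8.0, CaCl2, BME, CHAPS. Norm. to NEM = 100% inhibition; time-zero read flags fluorescent artifacts.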

In experiment [6] the target is DNA polymerase III PolC-type (Bacillus subtilis (strain 168)) (UniProt P13267). Kind of experiment: qHTS Validation Assay for the Inhibitors of DNA Replication in Gram-Positive Bacteria (AID 485295).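 Further: reconstituted holoenzyme with PolC plus beta clamp SSB and primase; PicoGreen fluorescence of double-stranded DNA made on primed circular M13 template; series mostly up to about 57 µM.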 Put shortly: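 PicoGreen fluorescence (ex 480–485/em 535–540 nm) reports dsDNA synthesized on ssM13Gori template with dNTPs/NTPs. Enzyme: holoenzyme rebuilt from purified PolC, beta subunit, SSB and primase. Compound preincubated before substrate addition; RT throughout.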

The target of experiment [7] is Tumor susceptibility gene 101 protein (Homo sapiens) (UniProt Q99816). Kind of experiment: qHTS Validation Assay for Iinhibitors of HIV-1 Budding by Blocking the Interaction of PTAP/TSG101 (AID 485342; calls by dose curve). Summed up:
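FP read-out: FITC-PTAP peptide, 50 nM final, binding Tsg101 binding domain, 10 uM final; 20 min r.t.; 10 mM HEPES pH 7.5, 0.15 M NaCl, 0.01% Tween 20, 3 mM EDTA, 0.1 mM TCEP.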

A short description of experiment [8]: qHTS Validation Assay to Find Inhibitors of Chronic Active B-Cell Receptor Signaling (AID 485345; active means well fitted curve in the direction sought with a large enough effect in the main read-out, with a control signal flat, not every such curve was filed as active). Summed up:
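Read-out: ratio of filter-corrected green (IkappaBalpha fusion) to red (native) luciferase signal in doxycycline-induced TMD8 cells after 4 h at 37C. Titration spanned 46 uM–3 nM; Data were normalised to basal cells and 10 uM MG-132 wells.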

The target in experiment [9] is Beta-2 adrenergic receptor (Homo sapiens) (UniProt P07550). Kind of experiment: qHTS validation assay of beta-arrestin-biased ligands of beta2-adrenergic receptor (AID 485366). Put shortly: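 Tango cells expressing recombinant beta2-AR and beta-arrestin with tTA-driven luciferase, in DMEM with 1% FBS. Compounds were titrated up to 46 microM for 18 hr at 37 degrees C. Luminescence was read 15 min after substrate; curves were fitted and class-assigned.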

In experiment [10] the target is ATP-dependent 6-phosphofructokinase (Trypanosoma brucei brucei) (UniProt O15648). Kind of experiment: qHTS Validation Assay to Find Inhibitors of T. brucei phosphofructokinase (AID 485368). Conditions: outcome: dose series up to 57.5 µM. Summed up:
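Activity was read as ADP production by luminescence (ADP-Glo) after 45 min at room temperature. The enzyme was 1.25nM PFK in 0.1M TEA pH 8.0 with 0.5 mM F6P, 0.1mM ATP and 5 mM MgCl2. Compounds were titrated up to 57 uM and % activity normalized to no-enzyme and full-enzyme controls.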

Results filed as inconclusive are left out. Activity calls are given as the source filed them. Unless noted, the call rests on the fitted dose curve; in most records, active means well fitted curve in the direction sought with a large enough effect; inconclusive means small, poorly fitted or top-dose-only effect, or another doubt; inactive means no such curve, though single readings can be large; an effect the other way counts as inactive or inconclusive.

Chain of ATP-dependent 6-phosphofructokinase (Trypanosoma brucei brucei) (O15648 whole entry, looked up): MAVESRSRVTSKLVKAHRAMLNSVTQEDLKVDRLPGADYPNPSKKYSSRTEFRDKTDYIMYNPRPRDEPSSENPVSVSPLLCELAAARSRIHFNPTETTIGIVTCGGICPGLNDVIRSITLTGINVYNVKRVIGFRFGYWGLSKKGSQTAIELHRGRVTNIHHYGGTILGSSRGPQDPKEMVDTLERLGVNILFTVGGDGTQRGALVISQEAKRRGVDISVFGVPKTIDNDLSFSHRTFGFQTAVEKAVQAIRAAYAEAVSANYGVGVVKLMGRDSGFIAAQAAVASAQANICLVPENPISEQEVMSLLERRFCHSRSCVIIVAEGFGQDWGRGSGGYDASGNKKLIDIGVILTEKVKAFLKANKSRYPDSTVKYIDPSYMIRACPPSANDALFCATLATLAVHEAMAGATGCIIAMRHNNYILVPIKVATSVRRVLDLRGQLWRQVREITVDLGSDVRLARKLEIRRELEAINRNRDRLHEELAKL
Chain of DNA polymerase III PolC-type (Bacillus subtilis (strain 168)) (P13267 whole entry, looked up): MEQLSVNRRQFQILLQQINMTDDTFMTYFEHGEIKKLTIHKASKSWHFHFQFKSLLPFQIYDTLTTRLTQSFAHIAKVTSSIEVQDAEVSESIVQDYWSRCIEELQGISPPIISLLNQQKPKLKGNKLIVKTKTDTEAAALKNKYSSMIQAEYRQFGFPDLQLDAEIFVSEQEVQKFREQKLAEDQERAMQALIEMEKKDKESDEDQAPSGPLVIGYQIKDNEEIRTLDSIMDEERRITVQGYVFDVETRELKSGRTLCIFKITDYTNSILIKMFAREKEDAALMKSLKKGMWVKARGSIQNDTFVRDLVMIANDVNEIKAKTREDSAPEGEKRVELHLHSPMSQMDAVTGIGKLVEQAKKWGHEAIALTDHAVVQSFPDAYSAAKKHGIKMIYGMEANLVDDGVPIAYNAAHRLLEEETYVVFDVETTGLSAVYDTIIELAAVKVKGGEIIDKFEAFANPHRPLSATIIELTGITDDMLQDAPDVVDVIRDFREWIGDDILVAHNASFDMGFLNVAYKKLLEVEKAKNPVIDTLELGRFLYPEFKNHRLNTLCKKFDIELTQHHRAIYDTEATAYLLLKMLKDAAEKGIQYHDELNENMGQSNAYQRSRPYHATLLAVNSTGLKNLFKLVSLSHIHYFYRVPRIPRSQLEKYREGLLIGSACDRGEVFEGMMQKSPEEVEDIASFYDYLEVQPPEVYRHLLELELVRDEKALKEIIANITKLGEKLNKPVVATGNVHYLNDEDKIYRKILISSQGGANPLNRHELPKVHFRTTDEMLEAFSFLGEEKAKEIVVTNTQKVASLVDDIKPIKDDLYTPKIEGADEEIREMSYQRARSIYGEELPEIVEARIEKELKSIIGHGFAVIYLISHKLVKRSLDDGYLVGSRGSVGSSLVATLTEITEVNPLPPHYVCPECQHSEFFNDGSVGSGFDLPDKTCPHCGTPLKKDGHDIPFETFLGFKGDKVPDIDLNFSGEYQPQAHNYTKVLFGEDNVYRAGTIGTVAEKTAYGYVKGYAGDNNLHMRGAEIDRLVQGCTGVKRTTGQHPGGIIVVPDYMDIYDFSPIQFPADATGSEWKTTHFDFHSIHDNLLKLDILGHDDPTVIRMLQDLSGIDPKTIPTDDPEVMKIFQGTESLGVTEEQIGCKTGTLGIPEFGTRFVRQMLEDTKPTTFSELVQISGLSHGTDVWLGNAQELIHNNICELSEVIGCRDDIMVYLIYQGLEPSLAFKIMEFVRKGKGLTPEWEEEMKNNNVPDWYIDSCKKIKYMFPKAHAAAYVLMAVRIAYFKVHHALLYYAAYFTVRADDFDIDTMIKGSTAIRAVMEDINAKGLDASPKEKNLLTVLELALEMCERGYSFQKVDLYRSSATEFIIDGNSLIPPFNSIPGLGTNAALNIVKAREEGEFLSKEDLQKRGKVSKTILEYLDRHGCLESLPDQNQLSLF
Chain of Beta-2 adrenergic receptor (Homo sapiens) (P07550 whole entry, looked up): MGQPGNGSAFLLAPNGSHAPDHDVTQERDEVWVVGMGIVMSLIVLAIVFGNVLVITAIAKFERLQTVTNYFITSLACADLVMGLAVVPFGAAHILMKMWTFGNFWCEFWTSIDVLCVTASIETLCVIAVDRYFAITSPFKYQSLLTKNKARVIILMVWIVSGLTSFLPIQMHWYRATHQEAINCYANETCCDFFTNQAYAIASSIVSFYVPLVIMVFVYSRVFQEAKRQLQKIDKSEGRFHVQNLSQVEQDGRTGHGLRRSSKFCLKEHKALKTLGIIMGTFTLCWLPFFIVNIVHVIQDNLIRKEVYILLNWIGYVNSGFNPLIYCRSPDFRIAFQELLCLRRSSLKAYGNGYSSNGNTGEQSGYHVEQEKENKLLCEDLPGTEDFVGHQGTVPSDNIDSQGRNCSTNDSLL
Chain of Tumor susceptibility gene 101 protein (Homo sapiens) (Q99816 whole entry, looked up, the tested form may be a part): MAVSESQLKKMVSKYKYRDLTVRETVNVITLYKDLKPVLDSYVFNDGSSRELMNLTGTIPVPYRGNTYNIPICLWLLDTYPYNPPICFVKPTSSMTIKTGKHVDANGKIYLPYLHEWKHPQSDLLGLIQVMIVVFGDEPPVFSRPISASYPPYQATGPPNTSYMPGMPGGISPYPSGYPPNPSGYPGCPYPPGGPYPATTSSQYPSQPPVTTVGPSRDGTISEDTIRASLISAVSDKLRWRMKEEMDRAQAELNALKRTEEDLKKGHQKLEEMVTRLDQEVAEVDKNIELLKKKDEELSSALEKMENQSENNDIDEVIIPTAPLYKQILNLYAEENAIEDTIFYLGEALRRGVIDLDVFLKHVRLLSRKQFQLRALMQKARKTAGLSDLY
Chain of Ubiquitin carboxyl-terminal hydrolase 2 (Homo sapiens) (O75604 whole entry, looked up): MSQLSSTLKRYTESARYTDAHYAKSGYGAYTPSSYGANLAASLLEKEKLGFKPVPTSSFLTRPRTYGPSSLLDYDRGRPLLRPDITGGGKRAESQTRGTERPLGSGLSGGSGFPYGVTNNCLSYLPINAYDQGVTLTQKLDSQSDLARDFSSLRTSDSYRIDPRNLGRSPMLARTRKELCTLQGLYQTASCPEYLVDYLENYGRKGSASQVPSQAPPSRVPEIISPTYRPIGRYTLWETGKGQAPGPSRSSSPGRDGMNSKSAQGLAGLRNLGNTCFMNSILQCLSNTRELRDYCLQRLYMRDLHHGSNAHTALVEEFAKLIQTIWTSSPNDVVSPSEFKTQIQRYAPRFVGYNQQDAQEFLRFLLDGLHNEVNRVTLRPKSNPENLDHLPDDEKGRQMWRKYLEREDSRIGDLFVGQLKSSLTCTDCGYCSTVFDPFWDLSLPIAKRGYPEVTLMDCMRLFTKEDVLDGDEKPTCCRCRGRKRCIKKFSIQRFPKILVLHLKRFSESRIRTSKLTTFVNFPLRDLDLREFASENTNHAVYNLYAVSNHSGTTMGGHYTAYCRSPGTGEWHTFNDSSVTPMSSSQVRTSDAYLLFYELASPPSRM

Regarding `CN/C(=C\[N+](=O)[O-])NCCSCc1ccc(CN(C)C)o1`, the Potency result in experiment [1], in [2], in experiment [3], in [4], in experiment [6] and in experiment [8] was “inactive” in each case. Moreover, the compound was called inactive in experiment [5], in experiment [7] and in experiment [9].
Take `C[N+](C)(C)CCOC(N)=O`: the Potency entry in experiment [1], in experiment [2], in experiment [3], in [4], in experiment [6] and in experiment [8] was “inactive” in each case. The outcome in experiment [5], in [7] and in experiment [9] was inactive.
In the case of `CC(C(=O)O)c1ccc(CC2CCCC2=O)cc1` (stereo unspecified), the Potency result in experiment [1], in [2], in experiment [3], in experiment [4], in experiment [6] and in [8] was “inactive” in each case. Also, the compound was classed as inactive in experiment [5], in experiment [7] and in [9].
For `CC(N=C(NC#N)Nc1ccncc1)C(C)(C)C` (stereo unspecified), the Potency entry in experiment [1], in [2], in [3], in experiment [4], in [6] and in [8] was “inactive” in each case. The compound was called inactive in [5], in [7], in experiment [9] and in [10].
For `CCN(CC)CCNC(=O)c1cc(S(C)(=O)=O)ccc1OC`, the Potency result in [1], in experiment [2], in [3], in [4], in [6] and in experiment [8] was “inactive” throughout. For the same compound, the result in experiment [5], in experiment [7] and in experiment [9] was inactive.
Regarding `CN(C)CC[C@@H](c1ccc(Br)cc1)c1ccccn1`, the Potency result in experiment [1], in [2], in experiment [3], in experiment [4], in [6] and in experiment [8] was “inactive” throughout. For the same compound, the outcome in experiment [5], in experiment [7] and in experiment [9] was inactive.
For the compound `CC(C)COCC(CN(Cc1ccccc1)c1ccccc1)N1CCCC1` (stereo unspecified), the Potency result in experiment [1], in [2], in [3], in experiment [4], in [6] and in [8] was “inactive” throughout. In addition, the compound was called inactive in [5], in [7] and in experiment [9].
Consider `CN=C(NC#N)NCCSCc1nc[nH]c1C`, for which the Potency entry in [1], in [2], in experiment [3], in experiment [4], in [6] and in experiment [8] was “inactive” in each case. Moreover, the result in experiment [5], in experiment [7] and in experiment [9] was inactive.
In the case of `CCN(CC)CC(=O)Nc1c(C)cccc1C`, the Potency result in experiment [1], in [2], in experiment [3], in experiment [4], in experiment [6] and in [8] was “inactive” throughout. Besides, the compound was called inactive in [5], in experiment [7] and in [9].
As to `CC(C)(C)NCC(O)c1cc(O)cc(O)c1` (stereo unspecified), the Potency result in experiment [1], in [2], in [3], in experiment [4], in [6] and in experiment [8] was “inactive” throughout. Also, the compound was called inactive in experiment [5] and in experiment [7].
Consider `CCn1cc(C(=O)O)c(=O)c2cc3c(cc21)OCO3`, for which the Potency result in experiment [1], in experiment [2], in experiment [3], in experiment [4], in experiment [6] and in experiment [8] was “inactive” throughout. The compound was called inactive in experiment [5], in [7] and in experiment [9].
Turning to `CCCN1C[C@H](CSC)C[C@@H]2c3cccc4[nH]cc(c34)C[C@H]21`, the Potency result in experiment [1], in experiment [2], in experiment [3], in experiment [4], in [6] and in [8] was “inactive” each time. Moreover, the result in experiment [5], in experiment [7], in [9] and in [10] was inactive.
On to `CCn1ccnc1CC1COc2ccccc2O1` (stereo unspecified), for which the Potency entry in experiment [1], in [2], in experiment [3], in experiment [4], in [6] and in experiment [8] was “inactive” throughout. For the same compound, the outcome in experiment [5], in experiment [7] and in experiment [9] was inactive.
As to `Cc1ccc(=O)n(-c2ccccc2)c1`, the Potency result in experiment [1], in experiment [2], in [3], in [4], in experiment [6] and in [8] was “inactive” in each case. The outcome in [5], in experiment [7], in experiment [9] and in experiment [10] was inactive.
For `Cc1cccc(C)c1NC(=O)C(C)N` (stereo unspecified), the Potency result in [1], in experiment [2], in experiment [3], in [6] and in [8] was “inactive” each time. Besides, the call in [5], in experiment [7] and in experiment [9] was inactive.
With `OC(CCN1CCCCC1)(c1ccccc1)C1CCCCC1` (stereo unspecified), the Potency entry in experiment [1], in experiment [2], in experiment [3], in [4] and in experiment [6] was “inactive” each time. Also, the compound was called inactive in experiment [5], in experiment [7] and in experiment [9].
Turning to `Cc1ccc(Cl)c(Nc2ccccc2C(=O)O)c1Cl`, the Potency result in experiment [1], in experiment [2], in experiment [3] and in experiment [6] was “inactive” throughout. The Potency in [4] is 14.1 µM (active). For the same compound, the compound was called inactive in experiment [5], in experiment [7], in experiment [9] and in experiment [10].
Take `C[C@]12C=CC(=O)C=C1CC[C@H]1[C@@H]3C[C@@H](O)[C@](O)(C(=O)CO)[C@@]3(C)C[C@H](O)[C@@]12F`: the Potency result in experiment [1], in experiment [2], in experiment [3], in experiment [4] and in experiment [6] was “inactive” throughout. Besides, the compound was classed as inactive in [5], in [9] and in experiment [10].
For `CN(C)C(=O)Oc1ccc[n+](C)c1`, the Potency result in [1], in experiment [2], in experiment [3], in [4], in [6] and in experiment [8] was “inactive” each time. For the same compound, the compound was called inactive in experiment [5], in [7], in [9] and in [10].
Take `CCN(CC)CCNC(=O)c1ccc(NC(C)=O)cc1`: the Potency entry in experiment [1], in experiment [2], in experiment [3], in experiment [4], in experiment [6] and in [8] was “inactive” in each case. The compound was called inactive in experiment [5], in experiment [7], in experiment [9] and in [10].
As for `O=C(O)CN(CCN(CC(=O)O)CC(=O)O)CCN(CC(=O)O)CC(=O)O`, the Potency result in [1], in experiment [2], in experiment [3], in [4], in experiment [6] and in [8] was “inactive” throughout. Further, the compound was called inactive in [5] and in experiment [9].
In the case of `COC(=O)[C@H]1[C@H]2C[C@@H]3c4[nH]c5cc(OC)ccc5c4CCN3C[C@H]2C[C@@H](OC(=O)c2cc(OC)c(OC)c(OC)c2)[C@@H]1OC`, the Potency entry in [1], in [2], in [3] and in experiment [6] was “inactive” throughout. Further, in [4], the Potency is 11.2 µM (active). Moreover, the outcome in experiment [5] and in experiment [9] was inactive.
As for `CCN1CCC[C@H]1CNC(=O)c1c(O)c(Cl)cc(Cl)c1OC`, the Potency result in experiment [1], in experiment [2], in [3], in experiment [4], in [6] and in [8] was “inactive” in each case. Besides, the compound was classed as inactive in experiment [5], in experiment [7], in experiment [9] and in experiment [10].
For `CCO/C([O-])=N/c1c[n+](N2CCOCC2)no1`, the Potency result in [1], in experiment [2], in experiment [3], in [4], in [6] and in experiment [8] was “inactive” in each case. Besides, the result in experiment [5], in [7], in experiment [9] and in [10] was inactive.
